Where two headings read alike, the source gives them in different places. Hit rate of the full screen: of about 13,000 compounds, about 3,200 (25%) showed an effect of 50% or more. Some of the results follow.
Test system: P. falciparum stage V gametocytes
Design: BacTiter-Glo ATP luminescence viability of purified stage V gametocytes in 384-well plates, per cent inhibition versus DMSO
Settings: 48 h, 5 µM, inhibitor

Structure (SMILES) | % Inhibition [%] | % Inhibition (% Inhibition) [%]
COc1ccc2c(Nc3ccc(N4CCN(C)CC4)cc3)cc(C)nc2c1 [TCMDC-123914] | 63.09 | –
O=C(NCCc1ccccc1F)c1ccc(N2CCN(c3ccncc3)CC2)cn1 [TCMDC-135154] | -6.834 | –
CC(=O)Nc1nc(C(=O)Nc2ccc(-c3cccc(-c4nc5c(C)cccc5[nH]4)c3)cc2)cs1 [TCMDC-137131] | -2.039 | –
CN(C)C(=S)N=Nc1c(O)[nH]c2ccc(OC(F)(F)F)cc12 [TCMDC-141099] | -50.91 | –
Cc1cc(=O)c2cc(-c3ccc(OC(F)(F)F)cc3)ccc2[nH]1 [TCMDC-137042] | 32.81 | –
C[C@H](CNc1ccnc(Nc2ccc3[nH]c(=O)[nH]c3c2)n1)c1ccccc1 [TCMDC-136804] | -43.48 | –
CCCCOC(=O)[C@H](CCC)NC(=O)c1ccc(NS(=O)(=O)c2ccc3nc(N)[nH]c(=O)c3c2)cc1 [TCMDC-137698] | 14.55 | –
CC(Sc1nc2sccc2c(=O)n1C)C(=O)Nc1ccc2c(c1)OCO2 (stereo not drawn) [TCMDC-125026] | 100.7 | –
CN(C)C(CNC(=O)c1cc(-c2ccncc2)c(-c2ccc(NC(=O)Nc3cccc(Cl)c3)cc2)o1)c1ccccc1 (stereo not drawn) [TCMDC-135781] | -15.22 | –
Cc1ccc(NC(=O)c2cccc(CN3CCCN(Cc4cccc(O)c4)CC3)c2)cc1F [TCMDC-135959] | -11.31 | –
C(=C(c1cccs1)c1cccs1)c1ccc(CNC2CCN(Cc3ccccc3)CC2)cc1 [TCMDC-138647] | 92.91 | –
CCc1cn(CCc2ccccc2)c2ccc(C(=O)N[C@@H](Cc3ccccc3)[C@H](O)CNC(C)(C)CCCC(C)C)cc12 [TCMDC-135282] | 76.37 | –
O=C(Cn1c(CCc2cccc(F)c2F)nc(=O)c2ccccc21)N(CCCN1CCCCC1)Cc1ccc(-c2ccc(C(F)(F)F)cc2)cc1 [TCMDC-141053] | 101.4 | –
COc1cc(C=CC(=O)N2CCC3(CC2)CC(=O)c2ccccc2O3)cc(OC)c1OC [TCMDC-123541] | 7.005 | –
COc1ccc(-c2csc3ncnc(Cl)c23)cc1 [TCMDC-123805] | 65.98 | –
O=S(=O)(c1ccc(NC(=S)NN=Cc2ccccn2)cc1)N1CCCCC1 [TCMDC-125787] | 60.8 | –
CCOc1ccc2nccc([C@@H](O)[C@@H]3C[C@@H]4CCN3C[C@@H]4CC)c2c1 [TCMDC-125547] | – | -52.19
COC(=O)c1ccc2c(c1)nc(Nc1cccc(F)c1)n2CC(O)c1ccccn1 (stereo not drawn) [TCMDC-138586] | -5.24 | –
CCCn1c(SCC(=O)Nc2cc(C(F)(F)F)ccc2Cl)n[nH]c1=O [TCMDC-123566] | -8.395 | –
CC(C)(C)c1ccc(NC(=O)c2cccc(CN3CCCN(Cc4cccc(Cl)c4)CC3)c2)cc1 [TCMDC-135982] | -61.3 | –
FC(F)(F)c1ccc2[nH]c(-c3ccc(-c4cccc(CNCCc5cccnc5)c4)s3)nc2c1.O=C(O)C(F)(F)F [TCMDC-132874] | 67.94 | –

Structure (SMILES) | % Inhibition [%] | % Inhibition (% Inhibition) [%]
CC[C@H]1CN2CC[C@H]1C[C@H]2[C@H](O)c1ccnc2ccc(C#N)cc12 [TCMDC-138234] | 18.99 | –
c1ccc(-c2nc(NC3CCCCC3)cc(C3CC3)n2)nc1 [TCMDC-125825] | 105.2 | –
CN1CCCN(c2ccnc3cc4c(cc23)N(C(=O)c2ccc(Cl)cc2)CC4)CC1 [TCMDC-140240] | 94.93 | –
Fc1cc(Cl)ccc1Nc1ccnc2cc(-c3ccc(CN4CCOCC4)o3)ccc12 [TCMDC-138393] | 99.43 | –
O=C(NC1CCC(N2CCN(c3cccc(C(F)(F)F)c3)CC2)CC1)c1cc2ccccc2[nH]1 (centres unmarked) [TCMDC-132885] | 32.36 | –
CN1CCC(Oc2ccc(Nc3nccc(NCC(O)c4ccccc4)n3)cc2Cl)CC1 (centres unmarked) [TCMDC-136471] | 60.18 | –
COc1cc2nc(N(C)C)nc(Nc3ccc(OCc4ccccc4)cc3)c2cc1OC [TCMDC-137183] | 59.63 | –
O=C(/C=C/c1ccc(Cl)c(Cl)c1)NCCCCCN1CCC(NC(=O)c2cccc(Cl)c2)CC1 [TCMDC-135868] | 49.83 | –
CN(CCO)Cc1cccc(-c2ccc(NC(=O)c3cccc(C#N)c3)cc2)c1 [TCMDC-132671] | -45.65 | –
O=C(Nc1ccc(Cn2ncc(N3CCCNCC3)c(Cl)c2=O)cc1)Nc1cc(Cl)cc(Cl)c1 [TCMDC-133326] | -9.301 | –
CCc1cc(C(=O)c2cccc(C)c2)c(NC(=O)CN2CCN(C(=O)c3ccco3)CC2)s1 [TCMDC-123646] | 4.148 | –
C=CC[C@H](NC(=O)c1ccc(NS(=O)(=O)c2ccc3nc(N)[nH]c(=O)c3c2)cc1)C(=O)OCCCC [TCMDC-137699] | 10.92 | –
O=C(Nc1ccccc1O)c1ccc(S(=O)(=O)c2ccc(Cl)cc2)cc1 [TCMDC-123689] | 47.63 | –
CCOc1ccc(C(=O)Nc2cc(Br)c3c(c2)CNCC3)cc1C#N [TCMDC-139731] | 94.42 | –
CNC(=O)c1cc(NCCCNCc2ccc(Cl)c(C(F)(F)F)c2)nc2ccccc12 [TCMDC-141082] | 72.56 | –
COc1ccc2nccc(CCN3CC(O)C(CNCc4ccc5c(n4)NC(=O)CS5)C3)c2n1 (centres unmarked) [TCMDC-136132] | 27.64 | –
O=C(O)C1Cc2c([nH]c3ccccc23)C(c2ccc(Cl)cc2Cl)N1 (stereo not drawn) [TCMDC-125815] | 25.42 | –
CCCNCc1ccc(-c2ccc(CN(CCOC)C(=O)CCCOCc3ccccc3)cc2)nc1 [TCMDC-141543] | 33.78 | –
Clc1cc(Cl)c2c(c1)C(NCCCNc1nc3ccccc3[nH]1)CCO2 (centres unmarked) [TCMDC-139802] | -25.37 | –
CCCCCCN=C(N)c1ccc(OCCCCCOc2ccc(C(N)=NCCCCCC)cc2)cc1 [TCMDC-137619] | 113.3 | –
